The nature of experiment [1]: NCI Yeast Anticancer Drug Screen. Data for the rad50 strain (AID 155).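 Further: 0% = growth of vehicle-only cultures of the same strain.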 The note with it: S. cerevisiae rad50 strain growth inhibition, hits give high values. The procedure, abridged:
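Relative growth inhibition (compound vs vehicle) was measured in yeast with a defined repair-gene alteration.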

Experiment [2] in a line: NCI Yeast Anticancer Drug Screen. Data for the mec2-1 strain (AID 157). The note with it: S. cerevisiae mec2-1 strain, hits give high values. The procedure, abridged: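 Compounds were applied to mec2-1 yeast cells. Their growth was then compared with that of vehicle-treated cultures to give growth inhibition.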
The nature of experiment [3]: NCI Yeast Anticancer Drug Screen. Data for the sgs1 mgt1 strain (AID 161).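 Further: 0% = growth of cultures given vehicle only.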 The note with it: S. cerevisiae sgs1 mgt1 strain, hits give high values. The procedure, abridged:
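This yeast growth screen uses a strain with defined DNA-repair lesions; compound-treated growth is compared with vehicle-treated growth.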

Experiment [4] is described as follows: NCI Yeast Anticancer Drug Screen. Data for the cln2 rad14 strain (AID 165).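 Further: 0% = growth equal to vehicle treated cultures.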 The note with it: S. cerevisiae cln2 rad14 strain, hits give high values. The method, boiled down: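 Strain: cln2 rad14 yeast, altered in cell cycle control and DNA damage repair. Read-out: growth inhibition vs vehicle.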
The nature of experiment [5]: NCI Yeast Anticancer Drug Screen. Data for the bub3 strain (AID 167). The note with it: S. cerevisiae bub3 mutant strain, hits give high values. The procedure, abridged: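 Screening used yeast with an engineered genetic alteration affecting cell cycle control. Compound-exposed cultures were compared with vehicle cultures, and reduced growth was taken as inhibition.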

Experiment [6] in a line: NCI Yeast Anticancer Drug Screen. Data for the mlh1 rad18 strain (AID 175). The conditions noted are these: S. cerevisiae mlh1 rad18 strain growth inhibition, hits give high values. The method, boiled down:
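A repair-deficient yeast strain is exposed to test compound, and growth is scored relative to vehicle-treated controls.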

The mark [7] stands for this setting: at 5.0 µM (retest, dose inferred, filed as 0.5).
Setting [8] is: at 50.0 µM (retest, dose inferred, filed as 5.0).

This is part of a sample that, as a whole, favours compounds with a hit. Of some 79,000 tested, about 15% had one in any assay. Values without a mark were called inactive. Activity calls are given as the source filed them. No stated cut-off is given here; in the data, active means growth inhibition above about 70%; inactive means the rest.

As for `O=C(O)C1C(=O)OC2CCCCC21` (stereo not given), the growth inhibition in experiment [1] (setting [7]) is 0%; in experiment [1] (setting [8]), -4%; in experiment [1] (at 50.0 µM), 3.25%; in experiment [2] (setting [7]) it was 1%; in experiment [2] (setting [8]), 1%; in experiment [2] (at 50.0 µM), -6.45%. The growth inhibition in experiment [3] (setting [7]) is 1%; in experiment [3] (setting [8]), 0%; in experiment [3] (at 50.0 µM), 0.45%; in experiment [4] (setting [7]) it was -3%; in experiment [4] (setting [8]), 1%; in experiment [4] (at 50.0 µM), 69.4%. Further, the growth inhibition in experiment [5] (setting [7]) is 0%; in experiment [5] (setting [8]), -3%; in experiment [5] (at 50.0 µM) it was -0.95%; in experiment [6] (setting [7]), -2%; in experiment [6] (setting [8]) it was -3%; in experiment [6] (at 50.0 µM), -2.4%.

`N#CC(C(=O)C(=O)Nc1ccc(Cl)c(Cl)c1)c1c(Cl)cccc1Cl` (stereo not given): the growth inhibition in experiment [1] (setting [7]) was -1%; in experiment [1] (setting [8]), 4%; in experiment [1] (at 50.0 µM) it was 25.9%; in experiment [2] (setting [7]), -2%; in experiment [2] (setting [8]), -10%; in experiment [2] (at 50.0 µM), 3.15%. The growth inhibition was -1% in experiment [3] (setting [7]); -1% in experiment [3] (setting [8]); 2.95% in experiment [3] (at 50.0 µM); 4% in experiment [4] (setting [7]); -4% in experiment [4] (setting [8]); 43% in experiment [4] (at 50.0 µM). Besides, the growth inhibition in experiment [5] (setting [7]) was -1%; in experiment [5] (setting [8]), -1%; in experiment [5] (at 50.0 µM), -3.2%; in experiment [6] (setting [7]), -2%; in experiment [6] (setting [8]), -5%; in experiment [6] (at 50.0 µM), 31.4%.

Consider `Cc1c(-c2ccccc2)ccnc1/C=N/NC(=S)Nc1ccc(N(C)C)cc1`, for which the growth inhibition in experiment [1] (setting [7]) is 48%; in experiment [1] (setting [8]) it was 94% (active); in experiment [1] (at 50.0 µM), 74.8% (active); in experiment [2] (setting [7]), 38%; in experiment [2] (setting [8]), 96% (active); in experiment [2] (at 50.0 µM), 76.7% (active). Further, the growth inhibition is 49% in experiment [3] (setting [7]); 93% (active) in experiment [3] (setting [8]); 70% (active) in experiment [3] (at 50.0 µM); 43% in experiment [4] (setting [7]); 91% (active) in experiment [4] (setting [8]); 60.6% in experiment [4] (at 50.0 µM). Further, the growth inhibition in experiment [5] (setting [7]) was 59%; in experiment [5] (setting [8]), 94% (active); in experiment [5] (at 50.0 µM), 81.7% (active); in experiment [6] (setting [7]), 36%; in experiment [6] (setting [8]), 93% (active); in experiment [6] (at 50.0 µM), 79.6% (active).

For the compound `CC(NNC(=S)N1CCCC1)c1ccc2ccccc2n1` (stereo not given), the growth inhibition in experiment [1] (setting [7]) was 24%; in experiment [1] (setting [8]), 96% (active); in experiment [1] (at 50.0 µM) it was 98% (active); in experiment [2] (setting [7]) it was 6%; in experiment [2] (setting [8]), 96% (active); in experiment [2] (at 50.0 µM), 98.2% (active). Moreover, the growth inhibition was 22% in experiment [3] (setting [7]); 96% (active) in experiment [3] (setting [8]); 98% (active) in experiment [3] (at 50.0 µM); 4% in experiment [4] (setting [7]); 95% (active) in experiment [4] (setting [8]); 97% (active) in experiment [4] (at 50.0 µM). Further, the growth inhibition is 7% in experiment [5] (setting [7]); 97% (active) in experiment [5] (setting [8]); 98.2% (active) in experiment [5] (at 50.0 µM); 15% in experiment [6] (setting [7]); 98% (active) in experiment [6] (setting [8]); 96.4% (active) in experiment [6] (at 50.0 µM).

For the compound `CCCCCCCCCCCCCCCCOc1ccc(S(=O)(=O)N/N=c2/sc3ccc(S(=O)(=O)O)cc3n2C)cc1C(=O)O`, the growth inhibition in experiment [1] (setting [7]) was 6%; in experiment [1] (setting [8]), 88% (active); in experiment [1] (at 50.0 µM), 79.6% (active); in experiment [2] (setting [7]) it was 6%; in experiment [2] (setting [8]), 63%; in experiment [2] (at 50.0 µM) it was 78.7% (active). The growth inhibition in experiment [3] (setting [7]) is 0%; in experiment [3] (setting [8]) it was 76% (active); in experiment [3] (at 50.0 µM), 76% (active); in experiment [4] (setting [7]), 16%; in experiment [4] (setting [8]), 62%; in experiment [4] (at 50.0 µM), 40.2%. In addition, the growth inhibition was -3% in experiment [5] (setting [7]); 83% (active) in experiment [5] (setting [8]); 68.8% in experiment [5] (at 50.0 µM); -13% in experiment [6] (setting [7]); 88% (active) in experiment [6] (setting [8]); 73.4% (active) in experiment [6] (at 50.0 µM).

Turning to `Cc1cc2nc3c(C)c4ccccc4c(C)n3c2cc1C`, the growth inhibition in experiment [1] (setting [7]) is 82% (active); in experiment [1] (setting [8]), 93% (active); in experiment [1] (at 50.0 µM), 80.8% (active); in experiment [2] (setting [7]) it was 69%; in experiment [2] (setting [8]), 96% (active); in experiment [2] (at 50.0 µM) it was 87.8% (active). The growth inhibition in experiment [3] (setting [7]) is 72% (active); in experiment [3] (setting [8]) it was 50%; in experiment [3] (at 50.0 µM), 85.3% (active); in experiment [4] (setting [7]) it was 73% (active); in experiment [4] (setting [8]), 94% (active); in experiment [4] (at 50.0 µM), 83.4% (active). Moreover, the growth inhibition in experiment [5] (setting [7]) was 75% (active); in experiment [5] (setting [8]), 94% (active); in experiment [5] (at 50.0 µM), 86.4% (active); in experiment [6] (setting [7]) it was 81% (active); in experiment [6] (setting [8]), 95% (active); in experiment [6] (at 50.0 µM) it was 79.3% (active).

Turning to `COC(=O)/C=C(\C)Nc1ccc(Cc2ccc(Cl)cc2)cc1`, the growth inhibition in experiment [1] (setting [7]) is 7%; in experiment [1] (setting [8]), 98% (active); in experiment [1] (at 50.0 µM) it was 98.3% (active); in experiment [2] (setting [7]), -3%; in experiment [2] (setting [8]), 99% (active); in experiment [2] (at 50.0 µM), 97.8% (active). For the same compound, the growth inhibition is 7% in experiment [3] (setting [7]); 99% (active) in experiment [3] (setting [8]); 97.2% (active) in experiment [3] (at 50.0 µM); 1% in experiment [4] (setting [7]); 99% (active) in experiment [4] (setting [8]); 97.5% (active) in experiment [4] (at 50.0 µM). The growth inhibition in experiment [5] (setting [7]) was -3%; in experiment [5] (setting [8]) it was 98% (active); in experiment [5] (at 50.0 µM) it was 97.5% (active); in experiment [6] (setting [7]) it was 9%; in experiment [6] (setting [8]), 99% (active); in experiment [6] (at 50.0 µM), 98.2% (active).

On to `C#CC(CC)(CC)N=Cc1cc(Cl)cc(Cl)c1O`, for which the growth inhibition in experiment [1] (setting [7]) is 65%; in experiment [1] (setting [8]), 94% (active); in experiment [1] (at 50.0 µM) it was 89.2% (active); in experiment [2] (setting [7]), 42%; in experiment [2] (setting [8]), 97% (active); in experiment [2] (at 50.0 µM), 91.8% (active). For the same compound, the growth inhibition in experiment [3] (setting [7]) is 58%; in experiment [3] (setting [8]), 99% (active); in experiment [3] (at 50.0 µM) it was 92% (active); in experiment [4] (setting [7]) it was 41%; in experiment [4] (setting [8]), 72% (active); in experiment [4] (at 50.0 µM), 88.7% (active). For the same compound, the growth inhibition in experiment [5] (setting [7]) was 51%; in experiment [5] (setting [8]), 66%; in experiment [5] (at 50.0 µM), 90.7% (active); in experiment [6] (setting [7]), 69%; in experiment [6] (setting [8]), 98% (active); in experiment [6] (at 50.0 µM), 90.5% (active).

Take `CC(=C/c1ccccc1)/C=C1/NC(=S)N(/C=C2\C(=O)Oc3ccccc3C2=O)C1=O`: the growth inhibition is -13% in experiment [1] (setting [7]); 28% in experiment [1] (setting [8]); 98.1% (active) in experiment [1] (at 50.0 µM); -8% in experiment [2] (setting [7]); 41% in experiment [2] (setting [8]); 98.7% (active) in experiment [2] (at 50.0 µM). Besides, the growth inhibition in experiment [3] (setting [7]) is -16%; in experiment [3] (setting [8]), 28%; in experiment [3] (at 50.0 µM), 89.1% (active); in experiment [4] (setting [7]), -28%; in experiment [4] (setting [8]), 34%; in experiment [4] (at 50.0 µM) it was 98.5% (active). The growth inhibition in experiment [5] (setting [7]) is -24%; in experiment [5] (setting [8]), 11%; in experiment [5] (at 50.0 µM), 98.5% (active); in experiment [6] (setting [7]), -7%; in experiment [6] (setting [8]), 12%; in experiment [6] (at 50.0 µM), 98.5% (active).

Turning to `CCN(CC)CCOC(=O)Nc1cc(Cl)cc(Cl)c1`, the growth inhibition in experiment [1] (setting [7]) was 50%; in experiment [1] (setting [8]), 68%; in experiment [1] (at 50.0 µM), 71% (active); in experiment [2] (setting [7]), 37%; in experiment [2] (setting [8]) it was 60%; in experiment [2] (at 50.0 µM) it was 47.1%. Moreover, the growth inhibition in experiment [3] (setting [7]) is 52%; in experiment [3] (setting [8]), 87% (active); in experiment [3] (at 50.0 µM), 68.5%; in experiment [4] (setting [7]), 36%; in experiment [4] (setting [8]) it was 62%; in experiment [4] (at 50.0 µM) it was 58.2%. Moreover, the growth inhibition in experiment [5] (setting [7]) was 47%; in experiment [5] (setting [8]), 69%; in experiment [5] (at 50.0 µM), 61.2%; in experiment [6] (setting [7]), 59%; in experiment [6] (setting [8]) it was 86% (active); in experiment [6] (at 50.0 µM), 54.8%.
